What all share (experiment): NCI-60 one-dose screen, 48 h (100 = growth as untreated, 0 = no growth, -100 = all killed)
What all share (settings): 10 µM unless noted

Experiment [1] relates to SR leukemia.
For experiment [2], the system named is RPMI-8226 leukemia.
For experiment [3], the system named is OVCAR-8 ovarian.
The subject of experiment [4] is OVCAR-5 ovarian.
Experiment [5] deals with OVCAR-4 ovarian.
Experiment [6] deals with SK-OV-3 ovarian.
Experiment [7] concerns OVCAR-3 ovarian.
Experiment [8] has as its system HS 578T breast.
Experiment [9] deals with NCI/ADR-RES ovarian.

Compounds without any hit were thinned out: in the full panel of roughly 83,000, 20% have a hit.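 Testing used 96-well plates and a 48-hour single-concentration exposure. Example: -40 means 40% of the starting cells died.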 A number with no mark means an inactive call. Calls of active or inactive are those of the source. Rule for the calls: active = growth percent below 10; inactive = the rest.

Data on 14 compounds can be found in PubChem BioAssay (NCI).

For the compound `COc1ccc2c(c1)CC/C(=C\c1ccc(OCC(=O)Nc3nc4ccccc4s3)cc1)C2=O`, the growth in experiment [1] is 68.4%; in experiment [2], 85.4%; in experiment [3], 98.3%; in [4], 87.8%; in [5] it was 102%; in experiment [6], 104%. In addition, the growth is 116% in experiment [7], 73.5% in experiment [8] and 102% in experiment [9].

Regarding `O=C(COc1cccc(/C=C2\Cc3ccccc3C2=O)c1)c1ccc(Cl)cc1`, the growth in experiment [1] is 111%; in experiment [2] it was 90.2%; in [3], 90.4%; in [4] it was 103%; in experiment [5], 90.1%; in [6], 130%. Further, the figures for the growth in [7], in experiment [8] and in experiment [9] were 120%, 102% and 93.5%, respectively.

Consider `CC1Cc2ccccc2N1C(=O)c1ccc(C(=O)c2ccccc2)cc1` (stereo unspecified), for which the growth was 97.6% in experiment [1]; 74.3% in experiment [2]; 88.4% in [3]; 143% in experiment [4]; 71.2% in experiment [5]; 102% in experiment [6]. The growth in [7] is 78.9%; in experiment [8], 96.3%; in experiment [9], 61.7%.

As for `O=C(O)c1ccc(CNS(=O)(=O)c2ccc3ccccc3c2)cc1`, the growth in experiment [1] is 33.4%; in experiment [2], 112%; in experiment [3], 67.7%; in [4], 115%; in [5] it was 98.3%; in experiment [6], 109%. Further, the growth in [7] is 94.9%; in experiment [8], 81%; in experiment [9] it was 128%.

`Cc1cc(C)nc(NS(=O)(=O)c2ccc(Nc3nc4nc(SCc5ccccc5)nc(-c5ccc(O)cc5)c4c(=O)[nH]3)cc2)n1`: the growth in experiment [1] is 85.7%; in experiment [2] it was 66.7%; in experiment [3], 97%; in [4], 96.2%; in experiment [5], 104%; in experiment [6], 94.9%. Also, the growth in [7] is 120%; in [8], 103%; in experiment [9], 97.3%.

As to `Cc1ccc(-c2csc(N)n2)cc1`, the growth in experiment [1] is 86.3%; in experiment [2], 89.2%; in [3] it was 101%; in experiment [4], 94%; in [5], 94%; in experiment [6], 108%. In addition, the results for the growth in experiment [7], in [8] and in experiment [9] were 114%, 115% and 104%, respectively.

Regarding `O=C(c1ccc(N2CCOCC2)cc1[N+](=O)[O-])N1CCOCC1`, the growth is 423% in experiment [1]; 128% in experiment [2]; 73.5% in [3]; 102% in [4]; 52% in experiment [5]; 110% in experiment [6]. Further, the growth was 110% in experiment [7], 33% in [8] and 108% in experiment [9].

With `Nc1nc(NC2CC2)c2ncn(C3C=CC(CO)C3)c2n1` (stereo unspecified), the growth in [1] was 80.8%; in experiment [2], 111%; in experiment [3], 93.9%; in [4] it was 103%; in [5], 106%; in [6], 117%. Besides, the growth was 110% in [7], 104% in [8] and 104% in experiment [9].

For `Cc1nn(-c2nc3ccccc3s2)c(C)c1Oc1ccccc1O`, the growth in [1] was 19.6%; in experiment [2], 33.1%; in experiment [3], 50.6%; in experiment [4], 121%; in experiment [5], 74.9%; in [6] it was 75.3%. Besides, the growth was 75.5% in experiment [7], 39% in experiment [8] and 101% in [9].

Take `COc1ccc(CNC(=O)c2c(C)n([O-])c3ccccc3[n+]2=O)cc1`: the growth in experiment [1] is 97.4%; in experiment [2], 96.3%; in [3], 96.5%; in [4], 89.9%; in [5] it was 97.7%; in [6], 99.3%. Further, the growth in experiment [7] was 115%; in experiment [8], 111%; in experiment [9] it was 54.2%.

On to `CCOC1Oc2ccccc2C(=O)/C1=N/c1nccs1` (stereo unspecified), for which the growth was 57.1% in [1]; 36.3% in experiment [2]; 114% in experiment [3]; 99.1% in experiment [4]; 94.5% in [5]; 97.7% in experiment [6]. Besides, the growth in [7] was 64.7%; in experiment [8], 90.3%; in [9], 87.9%.

With `CCc1ccc(-c2nc(SCC(=O)NC3CCCCC3)n[nH]2)cc1`, the growth in [1] is 12.6%; in [2] it was 32.8%; in experiment [3] it was 70%; in experiment [4], 94.2%; in experiment [5] it was 72.6%; in experiment [6], 84.8%. Besides, the growth in experiment [7] was 64%; in experiment [8], 74.6%; in experiment [9], 75.4%.

Turning to `Cc1ccc2c(c1)C(=O)/C(=C\Nc1ccc(C(N)=O)cc1)C(O)O2` (stereo unspecified), the growth was 97.1% in experiment [1]; 46.5% in experiment [2]; 97.1% in experiment [3]; 110% in experiment [4]; 101% in [5]; 107% in experiment [6]. The growth was 84.6% in experiment [7], 97.4% in experiment [8] and 110% in experiment [9].

Regarding `O=C1C(=O)c2c(nc3ccc(Cl)cn23)-c2ccccc21`, the growth was -86.5% (active) in experiment [1]; -53.7% (active) in [2]; -100% (active) in experiment [3]; -100% (active) in experiment [4]; -100% (active) in experiment [5]; -100% (active) in experiment [6]. The growth in experiment [7] is -96% (active); in experiment [8], -33.8% (active); in experiment [9], -41.1% (active).
